This is an account of results in PubChem BioAssay (NCI).

Among the test systems are NCI-H23 lung; NCI-H226 lung; NCI-H322M lung; HOP-62 NSCLC; NCI-H460 lung; NCI-H522 lung; A549/ATCC NSCLC; 786-0 renal; COLO 205 colon; DU-145 prostate; K-562 leukemia; MDA-MB-231 breast; SF-268 CNS; SF-295 CNS; SF-539 CNS; UACC-257 melanoma; M14 melanoma; MALME-3M melanoma; RXF 393 renal.
What all share (assay): NCI-60 one-dose screen, 48 h (100 = growth as untreated, 0 = no growth, -100 = all killed)
Holding throughout (conditions): 10 µM

Compounds without any hit were thinned out: in the full panel of roughly 83,000, 20% have a hit.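 Assay: single dose, 48 h. Readout: percent growth (0 = no net growth; negative = cell death). Active: <10.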 A number with no mark means an inactive call. Activity calls are given as the source filed them.

For the compound `CC(C)(C)c1cc(O)c(C(C)(C)C)cc1O`, the growth was 96.3% with NCI-H23 lung; 67.8% with NCI-H226 lung; 100% in the assay with NCI-H322M lung; 105% in the assay with HOP-62 NSCLC; 96.3% in the assay with NCI-H460 lung; 63.3% in the assay with NCI-H522 lung. The growth was 87.4% with A549/ATCC NSCLC; 95.8% in the assay on 786-0 renal; 108% with COLO 205 colon; 108% in the assay with DU-145 prostate; 96.7% in the assay with K-562 leukemia; 88.9% in the assay on MDA-MB-231 breast. Moreover, the growth in the assay on SF-268 CNS is 95.8%; with SF-295 CNS, 85.7%; in the assay on SF-539 CNS it was 86.1%; in the assay with UACC-257 melanoma, 85.6%; in the assay with M14 melanoma it was 103%.
Turning to `Nc1nc(N)c(N=Nc2ccc(C(=O)O)cc2)c(N)n1`, the growth was 99.6% in the assay with NCI-H23 lung; 108% with NCI-H226 lung; 104% with NCI-H322M lung; 106% in the assay on HOP-62 NSCLC; 117% with NCI-H460 lung; -5.11% (active) in the assay on NCI-H522 lung. For the same compound, the growth was 51.8% with A549/ATCC NSCLC; 107% in the assay on 786-0 renal; 111% in the assay on DU-145 prostate; 108% with K-562 leukemia; 106% in the assay on MALME-3M melanoma; 107% with MDA-MB-231 breast. The growth in the assay with RXF 393 renal was 113%; in the assay with SF-268 CNS, 107%; in the assay with SF-295 CNS, 104%; with SF-539 CNS, 101%; in the assay on UACC-257 melanoma, 30.9%; in the assay with M14 melanoma, 98.4%.
With `C[C@@H](c1ccccc1)[C@@H](C(=O)O)c1ccccc1`, the growth is 100% in the assay with NCI-H23 lung; 98.8% in the assay on NCI-H226 lung; 97.5% in the assay with NCI-H322M lung; 99.7% in the assay with HOP-62 NSCLC; 104% in the assay with NCI-H460 lung; 99.9% in the assay with NCI-H522 lung. For the same compound, the growth in the assay with A549/ATCC NSCLC was 101%; with 786-0 renal, 99.5%; with COLO 205 colon, 107%; in the assay with DU-145 prostate, 114%; in the assay on K-562 leukemia, 110%; with MDA-MB-231 breast, 110%. For the same compound, the growth with SF-268 CNS is 106%; with SF-295 CNS it was 98.6%; with SF-539 CNS it was 96.5%; with UACC-257 melanoma, 98.8%; in the assay on M14 melanoma it was 101%.
On to `CC(=O)Nc1cccc(NC(C)=O)n1`, for which the growth in the assay with NCI-H23 lung was 128%; in the assay with NCI-H226 lung, 103%; in the assay on NCI-H322M lung, 104%; in the assay with HOP-62 NSCLC, 101%; with NCI-H460 lung, 104%; in the assay on NCI-H522 lung, 100%. Further, the growth is 108% with A549/ATCC NSCLC; 101% in the assay with 786-0 renal; 123% with COLO 205 colon; 110% in the assay with DU-145 prostate; 96.6% in the assay with K-562 leukemia; 91.5% with MALME-3M melanoma. For the same compound, the growth in the assay on MDA-MB-231 breast is 107%; in the assay with SF-268 CNS it was 100%; with SF-295 CNS it was 108%; in the assay on SF-539 CNS it was 103%; with UACC-257 melanoma, 102%; with M14 melanoma it was 103%.
On to `CCCNc1ccc(C2=NCCCN2)cc1`, for which the growth was 95.6% with NCI-H23 lung; 104% in the assay on NCI-H226 lung; 88.7% in the assay on NCI-H322M lung; 94.9% in the assay with HOP-62 NSCLC; 103% in the assay with NCI-H460 lung; 94.2% in the assay with NCI-H522 lung. Further, the growth in the assay with A549/ATCC NSCLC is 79.2%; with 786-0 renal, 88.9%; in the assay on COLO 205 colon it was 99.5%; in the assay on DU-145 prostate, 103%; with K-562 leukemia, 89.8%; in the assay with MDA-MB-231 breast, 98.7%. Further, the growth in the assay on SF-268 CNS was 98.9%; in the assay with SF-295 CNS, 91%; in the assay with SF-539 CNS, 102%; in the assay with UACC-257 melanoma, 99.8%; in the assay on M14 melanoma, 96.1%.
As for `O=S(=O)(O)C(Nc1ccccc1)c1ccccc1` (stereo unspecified), the growth with NCI-H23 lung is 103%; in the assay with NCI-H226 lung, 91.5%; in the assay with NCI-H322M lung it was 97.6%; in the assay on HOP-62 NSCLC, 100%; with NCI-H460 lung, 102%; with NCI-H522 lung, 102%. Also, the growth in the assay with A549/ATCC NSCLC was 103%; in the assay with 786-0 renal, 100%; in the assay on COLO 205 colon it was 103%; in the assay on DU-145 prostate, 110%; with K-562 leukemia, 87.6%; in the assay on MDA-MB-231 breast, 99.1%. The growth in the assay on SF-268 CNS was 107%; with SF-295 CNS it was 107%; in the assay on SF-539 CNS, 93.6%; in the assay on UACC-257 melanoma it was 140%; in the assay with M14 melanoma it was 98.7%.
In the case of `Cc1cc(/C=C/c2ccc3cc(N(C)C)ccc3[n+]2C)c(C)n1-c1ccccc1`, the growth in the assay on NCI-H23 lung is -6.43% (active); in the assay on NCI-H226 lung, -75.1% (active); in the assay with NCI-H322M lung, 2.15% (active); in the assay on HOP-62 NSCLC, -81.5% (active); in the assay on NCI-H460 lung it was -64.8% (active); in the assay on NCI-H522 lung, -31.7% (active). Further, the growth is -44.9% (active) in the assay on A549/ATCC NSCLC; -15.9% (active) with 786-0 renal; -39.2% (active) in the assay on DU-145 prostate; 0.995% (active) in the assay on K-562 leukemia; -56.9% (active) in the assay on MALME-3M melanoma; -18.9% (active) in the assay on MDA-MB-231 breast. For the same compound, the growth with RXF 393 renal was -96.2% (active); with SF-268 CNS, -1.17% (active); in the assay on SF-295 CNS, -33.6% (active); in the assay with UACC-257 melanoma, -39.5% (active); in the assay on M14 melanoma it was -71.3% (active).
Regarding `CC(=O)c1ccc(C(C)(C)C)cc1`, the growth in the assay on NCI-H23 lung was 95.7%; in the assay on NCI-H226 lung, 98.4%; with NCI-H322M lung, 104%; with HOP-62 NSCLC, 91.9%; in the assay with NCI-H460 lung it was 106%; in the assay with NCI-H522 lung, 99.6%. In addition, the growth is 101% in the assay with A549/ATCC NSCLC; 100% with 786-0 renal; 105% in the assay with DU-145 prostate; 103% in the assay on K-562 leukemia; 102% with MALME-3M melanoma; 107% in the assay on MDA-MB-231 breast. Besides, the growth is 95.2% in the assay with RXF 393 renal; 102% with SF-268 CNS; 97.6% with SF-295 CNS; 94.3% in the assay on SF-539 CNS; 97.2% with UACC-257 melanoma.
Consider `Cc1cc(N2CCC(N3CCCC3)CC2)nc(/N=C(\N)Nc2ccc(Cl)c(Cl)c2)n1`, for which the growth with NCI-H23 lung was 56.8%; in the assay on NCI-H226 lung, 84.6%; in the assay on NCI-H322M lung, -30.6% (active); in the assay on HOP-62 NSCLC it was -8.02% (active); with NCI-H460 lung, -67.8% (active); in the assay on NCI-H522 lung, -66.4% (active). The growth with A549/ATCC NSCLC is -22.1% (active); in the assay on 786-0 renal it was -54.3% (active); with COLO 205 colon it was -82.3% (active); with DU-145 prostate, 16.3%; in the assay with K-562 leukemia, -44.4% (active); in the assay with MDA-MB-231 breast it was -58.1% (active). The growth in the assay on RXF 393 renal is -69.7% (active); in the assay with SF-268 CNS, -4.09% (active); in the assay with SF-295 CNS, -96.2% (active); in the assay on SF-539 CNS, -84.7% (active); with UACC-257 melanoma, -78.5% (active); in the assay on M14 melanoma, -85.9% (active).
